# Assay results reported in ChEMBL document CHEMBL3988442, “University of Dundee, Small-Polar-MMV Screening Library” (2021).
# In all, about 69,000 compounds went through this assay and about 1,000 (1.4%) showed an effect of 50% or more. The sample holds strong results, similar compounds and a random draw of the others, so the mix is not that of the screen.
# Tested on: Leishmania donovani
# Assay: Leishmania intramacrophage assay
# Type: functional, organism-based
# Set-up: scale not given: in the data most compounds retested in dose-response had high values
smiles,measurement,setting,value
COc1cccc(Nc2nc(C3CCNCC3)c3ccccn23)c1.Cl,Percent Effect,"30.3 µM, […]",-2.973%
Cc1noc(C)c1CN1C(=O)[C@H]2CC[C@@H]1CN(Cc1ccc(Cl)cc1)C2,Percent Effect,"30.3 µM, […]",25.74%
Cc1noc(C)c1CN(C)C(=O)CCn1c(=O)n(C)c2ccccc21,Percent Effect,"30.3 µM, […]",50.75%
Cc1cnccc1CNCc1ccc(OC23CCCN(CC2)C3)cc1 (stereo not drawn),Percent Effect,"30.3 µM, […]",13.67%
CSCC1CCN(C(=O)c2ccccc2NCc2cccnc2)C1 (stereo not drawn),Percent Effect,"30.3 µM, […]",-38.07%
COCCCNC(=O)COc1ccccc1C(F)(F)F,Percent Effect,"30.3 µM, […]",6.767%
CN(C)c1cc(CNC(=O)c2ccc(F)cc2F)ccn1,Percent Effect,"30 µM, 30.03 µM",42.64%
CCc1nc(CN(C)CC(=O)NC(C)C)cs1,Percent Effect,"30.3 µM, […]",35.21%
CCCc1cc(C(=O)N[C@@H](CO)[C@@H](O)c2ccccc2)n(C)n1,Percent Effect,"30.3 µM, […]",0.7938%
CCCc1cc(C(=O)N[C@H](C)[C@@H](O)c2ccc(O)cc2)n(C)n1,Percent Effect,"30.3 µM, […]",13.63%
CCCc1cc(C(=O)NC(C)c2ccccc2)n(C)n1 (stereo not drawn),Percent Effect,"30.3 µM, […]",52.97%
CN(Cc1ccco1)C(=O)NCc1ccnc(SC(C)(C)C)c1,Percent Effect,"30.3 µM, […]",10.46%
CCn1cc(CNCc2ccc(C(=O)OC)cc2)c(C)n1,Percent Effect,"30.3 µM, […]",-10.67%
CN(C)CC1(O)CCCN(C(=O)Cc2ccc(Cl)c(Cl)c2)C1 (stereo not drawn),Percent Effect,"30.3 µM, […]",-2.799%
CC(C)Nc1nc(N2CCCC2)nc2c1CN(c1ncc(F)cn1)CC2,Percent Effect,"30.3 µM, […]",60.7%
Cc1nc(CN2CCc3nc(NC(C)C)nc(C)c3C2)cs1,Percent Effect,"30.3 µM, […]",4.033%
CCC(C)N1CCc2nc(N3CCCC3)nc(NC(C)C)c2C1 (stereo not drawn),Percent Effect,"30.3 µM, […]",35.6%
CC(C)Nc1nc(N2CCCC2)nc2c1CN(C(C)C)CC2,Percent Effect,"30 µM, 30.03 µM",-2.181%
Cc1nc(CN2CCc3nc(N4CCCC4)nc(NC(C)C)c3C2)cs1,Percent Effect,"30.3 µM, […]",51.28%
CC(C)Nc1nc(N2CCCC2)nc2c1CN(C)CC2,Percent Effect,"30.3 µM, […]",20.69%
O=C(OCc1cccs1)c1cccc(C(=O)N2CCCC2)n1,Percent Effect,"30.3 µM, […]",3.746%
Cn1cc(-c2ncc3c(c2C(=O)O)CCN(Cc2ccco2)C3)cn1.O=C(O)C(F)(F)F,Percent Effect,"30.3 µM, […]",10.3%
Cc1ccc(C(=O)NCc2ccnc(N(C)C)c2)c(C)c1,Percent Effect,"30.3 µM, […]",24.48%
O=C(c1ccccn1)N1CCCC(c2ncncc2-c2ccncc2)C1 (stereo not drawn),Percent Effect,"30.3 µM, […]",-13.38%
O=C(O)C(F)(F)F.O=C1NCC[C@]12CN(CC1CCOCC1)C[C@H]2c1ccccc1,Percent Effect,"30.3 µM, […]",7.927%
COc1cccc(CNC(=O)c2cccnc2N)c1,Percent Effect,"30.3 µM, […]",50.32%
Nc1ncccc1C(=O)NCc1cccc(Br)c1,Percent Effect,"30.3 µM, […]",45.5%
Cc1cccc(CNC(=O)c2cccnc2N)c1,Percent Effect,"30.3 µM, […]",26.02%
COc1ccc(C(=O)NS(=O)(=O)c2cc(Cl)sc2Cl)cc1OC(F)F,Percent Effect,"30.3 µM, […]",16.5%
CCn1cc(NC(=O)NCC(c2ccsc2)N(C)C)cn1 (stereo not drawn),Percent Effect,30 µM,19.68%
COc1ccc(CC(=O)N2CCCC(n3cccn3)C2)cc1F (stereo not drawn),Percent Effect,30 µM,5.405%
CNC(=O)c1sccc1S(=O)(=O)Nc1ccc(C)cc1,Percent Effect,"30.3 µM, […]",8.63%
CN1CCOC(CN(C(=O)Cc2ccccc2F)c2nccs2)C1 (stereo not drawn),Percent Effect,"30 µM, 30.03 µM",-6.347%
c1ccc(Cc2nc(CN3CCCC3Cn3cncn3)cs2)cc1 (stereo not drawn),Percent Effect,30 µM,-0.1933%
Cc1ccc2nc(C3CCCN3Cc3csc(C)n3)[nH]c2c1 (stereo not drawn),Percent Effect,"30.3 µM, […]",32.46%
Cc1ccc2nc(C3CCCN3Cc3scnc3C)[nH]c2c1 (stereo not drawn),Percent Effect,"30.3 µM, […]",25.37%
Cc1ccc2nc(C3CCCN3Cc3cccc(CCN)c3)[nH]c2c1 (stereo not drawn),Percent Effect,"30.3 µM, […]",54.52%
O=C1NCCN(Cc2ccoc2)C1CC(=O)N1CCc2sccc2C1 (stereo not drawn),Percent Effect,"30.3 µM, […]",23.18%
CN(CC(=O)NC1(C)CCS(=O)(=O)C1)Cc1ccc(Br)cc1 (stereo not drawn),Percent Effect,30 µM,-0.9039%
CN(C)C(=O)CN1CCC2(COCc3cnc(-c4ccccc4)nc32)C1 (stereo not drawn),Percent Effect,"30.3 µM, […]",31.1%
O=C(O)C(F)(F)F.c1cnc(N2CCC3(COCc4cnc(-c5cccnc5)nc43)C2)nc1 (stereo not drawn),Percent Effect,"30 µM, 30.03 µM",17.52%
CN(C)C(=O)CN1CCC2(COCc3cnc(-c4cccnc4)nc32)C1.O=C(O)C(F)(F)F.O=C(O)C(F)(F)F (stereo not drawn),Percent Effect,"30.3 µM, […]",71.1%
CN(C)C1CCN(C(=O)c2cccc(S(=O)(=O)NCC3(C)COC3)c2)C1 (stereo not drawn),Percent Effect,"30.3 µM, […]",28.53%
CCn1cc(CN2CCCC(COc3ccccc3F)C2)cn1 (stereo not drawn),Percent Effect,"30.3 µM, […]",32.99%
Cn1nccc1CN1CCCC(COc2ccccc2F)C1 (stereo not drawn),Percent Effect,"30.3 µM, […]",53.5%
CC(C)n1c(C2CCCN(Cc3ccnn3C)C2)nc2ccccc21 (stereo not drawn),Percent Effect,"30 µM, 30.03 µM",7.956%
COc1ccc(CN2Cc3[nH]nc(C(=O)N(C)C)c3C2)cc1,Percent Effect,"30.3 µM, […]",5.856%
COCCN(C)Cc1ccc(OC)c(OC(F)F)c1,Percent Effect,"30 µM, 30.03 µM",7.354%
CCN(CCS(=O)(=O)c1ccc(Cl)cc1)Cc1ccc(OC)c(OC)c1,Percent Effect,"30.3 µM, […]",54.72%
COc1ccc(CN(C)CCS(=O)(=O)c2ccc(Cl)cc2)cc1OC,Percent Effect,"30.3 µM, […]",56.02%
CCN(Cc1nccs1)Cc1cc(Cl)ccc1OC,Percent Effect,"30.3 µM, […]",-1.846%
COc1ccc(CCN(C)CCS(=O)(=O)c2ccc(Cl)cc2)cc1OC,Percent Effect,"30.3 µM, […]",7.861%
COc1ccc(CCCN(C)C(=O)c2cc(Cl)c[nH]2)cc1OC,Percent Effect,"30.3 µM, […]",32.32%
